Test results reported in the supplement of paper PMC11001985.

compound: C#CCNC(=O)CCSSCCC(=O)NCCc1ccc(C=O)c(C=O)c1; test: lysine labeling ratio R10:1 (500 µM / 50 µM probe), SILAC-ABPP in living cells; higher = lower intrinsic lysine reactivity toward the probe, active = 2 or less; conditions: HeLa; probe concentrations 500 vs 50 µM
How it was run: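 Forward and reverse SILAC label swaps were used with living light and heavy HeLa cells in PBS at room temperature, which were given an alkyne-tagged, disulfide-linked lysine probe at 50 µM or 500 µM. R is the per-lysine filtered median high-probe/low-probe MS1 peptide ratio, with the median then taken across both swap directions. Values are limited to 20.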

Chain of UniProt P00558 (P00558 whole entry): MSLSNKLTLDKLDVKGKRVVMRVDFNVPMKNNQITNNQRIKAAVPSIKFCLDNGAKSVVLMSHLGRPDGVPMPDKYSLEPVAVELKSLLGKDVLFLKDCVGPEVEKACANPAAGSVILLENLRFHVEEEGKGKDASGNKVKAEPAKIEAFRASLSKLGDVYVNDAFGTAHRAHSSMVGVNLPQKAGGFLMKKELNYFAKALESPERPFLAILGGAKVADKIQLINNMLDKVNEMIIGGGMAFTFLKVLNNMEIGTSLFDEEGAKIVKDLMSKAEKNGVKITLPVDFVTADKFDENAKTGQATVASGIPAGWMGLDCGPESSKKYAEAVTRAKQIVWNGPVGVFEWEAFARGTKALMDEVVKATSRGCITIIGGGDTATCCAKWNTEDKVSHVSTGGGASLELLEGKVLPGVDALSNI
Chain of UniProt Q13813 (Q13813 whole entry): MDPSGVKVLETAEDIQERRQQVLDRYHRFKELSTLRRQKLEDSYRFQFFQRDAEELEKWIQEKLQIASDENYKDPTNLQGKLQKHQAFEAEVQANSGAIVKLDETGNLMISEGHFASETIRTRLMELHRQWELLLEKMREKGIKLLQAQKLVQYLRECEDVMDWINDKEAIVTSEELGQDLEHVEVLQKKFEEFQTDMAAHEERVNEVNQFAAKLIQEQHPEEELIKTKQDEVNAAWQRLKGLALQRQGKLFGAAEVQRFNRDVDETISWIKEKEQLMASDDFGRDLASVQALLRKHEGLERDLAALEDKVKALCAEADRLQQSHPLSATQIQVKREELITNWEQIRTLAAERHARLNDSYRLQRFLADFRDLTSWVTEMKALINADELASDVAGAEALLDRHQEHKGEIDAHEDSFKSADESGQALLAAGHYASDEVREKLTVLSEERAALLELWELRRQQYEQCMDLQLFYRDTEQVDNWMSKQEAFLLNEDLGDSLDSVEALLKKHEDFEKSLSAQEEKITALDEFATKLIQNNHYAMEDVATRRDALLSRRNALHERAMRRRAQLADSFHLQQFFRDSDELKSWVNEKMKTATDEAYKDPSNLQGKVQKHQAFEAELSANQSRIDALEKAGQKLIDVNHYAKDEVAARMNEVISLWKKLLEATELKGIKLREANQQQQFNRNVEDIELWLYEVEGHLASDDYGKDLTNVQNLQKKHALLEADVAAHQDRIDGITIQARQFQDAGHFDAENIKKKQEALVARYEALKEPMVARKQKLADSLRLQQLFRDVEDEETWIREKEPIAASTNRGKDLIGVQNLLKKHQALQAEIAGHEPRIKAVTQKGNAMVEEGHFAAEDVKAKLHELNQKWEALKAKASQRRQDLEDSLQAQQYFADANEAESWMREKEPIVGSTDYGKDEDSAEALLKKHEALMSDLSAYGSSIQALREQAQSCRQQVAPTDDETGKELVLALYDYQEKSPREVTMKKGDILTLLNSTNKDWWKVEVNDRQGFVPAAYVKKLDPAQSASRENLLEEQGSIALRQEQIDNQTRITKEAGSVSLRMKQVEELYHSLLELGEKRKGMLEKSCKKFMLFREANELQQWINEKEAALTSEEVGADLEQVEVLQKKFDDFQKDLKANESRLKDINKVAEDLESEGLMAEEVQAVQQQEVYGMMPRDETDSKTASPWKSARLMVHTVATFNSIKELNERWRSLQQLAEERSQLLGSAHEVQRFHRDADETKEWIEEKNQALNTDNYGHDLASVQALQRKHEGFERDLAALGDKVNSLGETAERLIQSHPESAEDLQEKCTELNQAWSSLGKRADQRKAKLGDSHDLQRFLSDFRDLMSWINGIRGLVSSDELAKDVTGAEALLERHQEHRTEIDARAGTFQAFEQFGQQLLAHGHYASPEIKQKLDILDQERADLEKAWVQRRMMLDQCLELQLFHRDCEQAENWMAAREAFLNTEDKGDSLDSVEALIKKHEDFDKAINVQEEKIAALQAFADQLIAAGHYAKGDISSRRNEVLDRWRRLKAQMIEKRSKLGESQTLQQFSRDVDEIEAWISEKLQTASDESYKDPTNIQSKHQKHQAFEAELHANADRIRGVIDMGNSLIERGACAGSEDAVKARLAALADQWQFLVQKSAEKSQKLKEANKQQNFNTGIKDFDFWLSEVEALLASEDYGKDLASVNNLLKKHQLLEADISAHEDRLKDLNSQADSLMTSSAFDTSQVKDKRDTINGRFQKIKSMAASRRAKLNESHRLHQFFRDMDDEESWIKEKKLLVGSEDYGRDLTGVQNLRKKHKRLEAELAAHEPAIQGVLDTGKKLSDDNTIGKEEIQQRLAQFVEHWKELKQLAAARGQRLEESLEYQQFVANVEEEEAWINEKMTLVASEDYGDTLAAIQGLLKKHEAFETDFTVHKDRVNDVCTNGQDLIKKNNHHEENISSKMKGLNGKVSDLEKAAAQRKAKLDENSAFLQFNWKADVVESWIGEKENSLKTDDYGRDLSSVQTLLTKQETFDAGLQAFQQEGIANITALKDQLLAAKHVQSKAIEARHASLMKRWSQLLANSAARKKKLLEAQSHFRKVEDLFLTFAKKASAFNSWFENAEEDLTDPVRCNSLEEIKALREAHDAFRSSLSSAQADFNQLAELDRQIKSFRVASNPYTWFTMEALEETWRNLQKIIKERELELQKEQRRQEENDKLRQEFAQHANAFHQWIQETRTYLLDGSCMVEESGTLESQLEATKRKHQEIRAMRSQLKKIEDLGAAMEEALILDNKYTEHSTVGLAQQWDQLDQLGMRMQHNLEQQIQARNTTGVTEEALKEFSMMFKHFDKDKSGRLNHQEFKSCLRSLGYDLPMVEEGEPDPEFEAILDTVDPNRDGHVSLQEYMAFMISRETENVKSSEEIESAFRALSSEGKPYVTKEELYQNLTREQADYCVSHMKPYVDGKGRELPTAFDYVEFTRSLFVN
Chain of UniProt Q12797 (Q12797 whole entry): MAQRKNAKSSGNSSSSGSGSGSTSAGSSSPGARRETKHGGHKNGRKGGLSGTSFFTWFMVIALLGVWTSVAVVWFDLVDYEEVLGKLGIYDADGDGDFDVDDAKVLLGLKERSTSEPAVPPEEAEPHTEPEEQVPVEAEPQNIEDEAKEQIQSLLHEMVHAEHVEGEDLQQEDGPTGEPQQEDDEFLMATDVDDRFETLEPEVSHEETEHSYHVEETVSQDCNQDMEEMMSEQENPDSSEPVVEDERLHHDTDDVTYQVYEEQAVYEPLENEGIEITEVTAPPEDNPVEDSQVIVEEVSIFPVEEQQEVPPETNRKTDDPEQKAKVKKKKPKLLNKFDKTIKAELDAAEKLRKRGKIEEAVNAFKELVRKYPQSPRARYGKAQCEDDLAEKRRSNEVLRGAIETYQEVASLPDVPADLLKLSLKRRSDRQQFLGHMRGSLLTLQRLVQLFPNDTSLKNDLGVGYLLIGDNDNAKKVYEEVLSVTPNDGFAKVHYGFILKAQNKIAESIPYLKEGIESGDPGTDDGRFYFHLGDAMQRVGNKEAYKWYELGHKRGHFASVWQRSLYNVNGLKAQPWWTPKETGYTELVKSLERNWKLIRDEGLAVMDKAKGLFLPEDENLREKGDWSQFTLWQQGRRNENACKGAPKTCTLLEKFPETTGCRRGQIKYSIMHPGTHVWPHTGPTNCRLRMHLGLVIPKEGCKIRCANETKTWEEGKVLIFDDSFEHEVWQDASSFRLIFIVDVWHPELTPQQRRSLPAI
Chain of UniProt P00533 (P00533 whole entry): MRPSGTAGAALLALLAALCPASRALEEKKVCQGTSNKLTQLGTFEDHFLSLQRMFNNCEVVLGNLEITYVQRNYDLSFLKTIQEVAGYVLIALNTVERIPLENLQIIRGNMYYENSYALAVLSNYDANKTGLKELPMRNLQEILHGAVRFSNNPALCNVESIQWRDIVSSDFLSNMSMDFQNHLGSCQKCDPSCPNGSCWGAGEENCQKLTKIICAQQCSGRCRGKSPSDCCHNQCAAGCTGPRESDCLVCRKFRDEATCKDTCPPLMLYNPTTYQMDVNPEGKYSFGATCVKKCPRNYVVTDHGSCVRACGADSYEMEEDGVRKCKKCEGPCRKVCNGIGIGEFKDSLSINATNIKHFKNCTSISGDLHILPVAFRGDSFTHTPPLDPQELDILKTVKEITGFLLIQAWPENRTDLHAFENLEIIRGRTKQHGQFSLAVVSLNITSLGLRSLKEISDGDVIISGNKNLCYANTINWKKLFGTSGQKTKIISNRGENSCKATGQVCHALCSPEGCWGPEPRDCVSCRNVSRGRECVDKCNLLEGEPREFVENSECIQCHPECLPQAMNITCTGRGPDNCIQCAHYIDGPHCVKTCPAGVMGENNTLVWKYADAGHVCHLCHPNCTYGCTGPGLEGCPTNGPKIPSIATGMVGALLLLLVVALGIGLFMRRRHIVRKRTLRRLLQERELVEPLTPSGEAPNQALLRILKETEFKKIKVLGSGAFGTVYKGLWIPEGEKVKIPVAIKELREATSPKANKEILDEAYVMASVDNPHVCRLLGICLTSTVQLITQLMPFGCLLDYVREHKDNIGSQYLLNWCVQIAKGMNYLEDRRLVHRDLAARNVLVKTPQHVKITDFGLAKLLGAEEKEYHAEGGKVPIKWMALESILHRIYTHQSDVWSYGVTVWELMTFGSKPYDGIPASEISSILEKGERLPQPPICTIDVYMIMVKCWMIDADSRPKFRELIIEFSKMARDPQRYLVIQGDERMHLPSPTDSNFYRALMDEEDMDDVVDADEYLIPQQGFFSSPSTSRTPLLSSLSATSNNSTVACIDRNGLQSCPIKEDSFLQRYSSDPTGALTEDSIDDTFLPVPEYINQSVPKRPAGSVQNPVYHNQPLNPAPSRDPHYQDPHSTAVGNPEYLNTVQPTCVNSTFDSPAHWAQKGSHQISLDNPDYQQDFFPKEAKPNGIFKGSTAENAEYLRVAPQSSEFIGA
Chain of UniProt P21926 (P21926 whole entry): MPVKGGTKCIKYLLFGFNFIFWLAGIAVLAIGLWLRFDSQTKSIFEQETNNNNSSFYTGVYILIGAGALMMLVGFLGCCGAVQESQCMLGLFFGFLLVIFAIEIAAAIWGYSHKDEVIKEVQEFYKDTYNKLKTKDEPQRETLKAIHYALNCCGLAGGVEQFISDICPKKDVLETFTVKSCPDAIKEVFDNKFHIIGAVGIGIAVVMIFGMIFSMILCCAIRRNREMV

Target | lysine labeling ratio R10:1
HGS (lysine site: K551) (UniProt O14964) | 0.818 (active)
UniProt P54851 (lysine site: K126) | 3.69 (inactive)
CCT5 (lysine site: K399) (UniProt P48643) | 2.73 (inactive)
NPTN (lysine site: K244) (UniProt Q9Y639) | 8.84 (inactive)
ERP29 (lysine site: K137) (UniProt P30040) | 6.12 (inactive)
UniProt O43570 (lysine site: K279) | 2.86 (inactive)
L1CAM (lysine site: K515) (UniProt P32004) | 1.77 (active)
UniProt Q15149 (lysine site: K4270) | 0.968 (active)
PGK1 (lysine site: K361) (UniProt P00558) | 3.45 (inactive)
UniProt Q8WXI7 (lysine site: K10462) | 1.27 (active)
TLN1 (lysine site: K1948) (UniProt Q9Y490) | 0.788 (active)
UniProt P60842 (lysine site: K54) | 1.77 (active)
MCAM (lysine site: K217) (UniProt P43121) | 2.14 (inactive)
ASPH (lysine site: K588) (UniProt Q12797) | 1.1 (active)
UniProt Q15149 (lysine site: K2553) | 3.44 (inactive)
ASPH (lysine site: K552) (UniProt Q12797) | 4.2 (inactive)
DDX3X (lysine site: K81) (UniProt O00571) | 2.77 (inactive)
SPTAN1 (lysine site: K296) (UniProt Q13813) | 2.12 (inactive)
MET (lysine site: K600) (UniProt P08581) | 1.67 (active)
UniProt Q5XKE5 (lysine site: K253) | 2.87 (inactive)

Target | lysine labeling ratio R10:1
ITGAV (lysine site: K400) (UniProt P06756) | 0.958 (active)
RPS3A (lysine site: K63) (UniProt P61247) | 1.79 (active)
CCT4 (lysine site: K489) (UniProt P50991) | 2.21 (inactive)
CNN2 (lysine site: K30) (UniProt Q99439) | 4.32 (inactive)
RPL5 (lysine site: K48) (UniProt P46777) | 1.91 (active)
GAPDH (lysine site: K227) (UniProt P04406) | 1.76 (active)
EGFR (lysine site: K328) (UniProt P00533) | 3.46 (inactive)
UniProt Q9Y5I4 (lysine site: K686) | 5.99 (inactive)
ENO1 (lysine site: K256) (UniProt P06733) | 1.87 (active)
PGK1 (lysine site: K323) (UniProt P00558) | 5.55 (inactive)
UniProt P23352 (lysine site: K411) | 2.12 (inactive)
VAPA (lysine site: K205) (UniProt Q9P0L0) | 7.76 (inactive)
NUMA1 (lysine site: K645) (UniProt Q14980) | 1.09 (active)
ACTN4 (lysine site: K535) (UniProt O43707) | 1.05 (active)
UniProt P16144 (lysine site: K392) | 0.94 (active)
IGSF3 (lysine site: K279) (UniProt O75054) | 2.5 (inactive)
SPTAN1 (lysine site: K1288) (UniProt Q13813) | 1.21 (active)
CD9 (lysine site: K133) (UniProt P21926) | 5.95 (inactive)
EGFR (lysine site: K133) (UniProt P00533) | 1.08 (active)
CD109 (lysine site: K567) (UniProt Q6YHK3) | 3.37 (inactive)
